Screening results deposited in PubChem BioAssay by National Center for Advancing Translational Sciences (NCATS).
Menin MLL FP TR – qHTS Assay for Inhibitors Targeting the Menin-MLL Interaction in MLL Related Leukemias: Competition With Texas Red Labeled MLL-derived Mutant Peptide | Menin + Texas Red MLL mutant peptide, fluorescence polarization | Potency, µM (series often up to 61.6 µM), for inactives: at the highest dose FP activity change, negative = inhibition, actives largely listed as inhibitors | 270,000 compounds, 0.23% hits; active means well fitted inhibition curve with a large enough effect in the polarisation, with a control signal flat, not every such curve was filed as active; inconclusive means small, poorly fitted or top-dose-only effect, or effect the other way, or a change in a side signal; inactive means no such curve, though single readings can be large or run the other way; the % refers to the polarisation; further: potency means the concentration at half of the fitted maximal effect; % of control where 0% means no effect
Target sequence (O00255 whole entry, looked up): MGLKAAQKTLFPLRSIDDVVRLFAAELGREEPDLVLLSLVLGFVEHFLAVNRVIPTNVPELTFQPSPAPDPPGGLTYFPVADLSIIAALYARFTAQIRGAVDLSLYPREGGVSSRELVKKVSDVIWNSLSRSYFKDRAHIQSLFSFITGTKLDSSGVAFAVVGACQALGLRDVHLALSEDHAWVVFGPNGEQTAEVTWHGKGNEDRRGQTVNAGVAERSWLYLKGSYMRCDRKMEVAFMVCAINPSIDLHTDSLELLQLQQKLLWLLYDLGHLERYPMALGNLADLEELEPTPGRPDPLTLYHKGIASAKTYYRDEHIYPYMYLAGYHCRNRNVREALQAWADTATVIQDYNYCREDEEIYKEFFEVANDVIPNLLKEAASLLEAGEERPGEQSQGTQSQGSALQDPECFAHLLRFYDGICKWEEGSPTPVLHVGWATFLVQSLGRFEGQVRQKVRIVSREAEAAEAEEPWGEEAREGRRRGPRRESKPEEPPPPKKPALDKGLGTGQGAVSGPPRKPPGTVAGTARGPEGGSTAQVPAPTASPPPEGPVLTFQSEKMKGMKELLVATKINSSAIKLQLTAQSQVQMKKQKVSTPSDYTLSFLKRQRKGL
Menin-MLL FL inh – qHTS Assay for Inhibitors Targeting the Menin-MLL Interaction in MLL Related Leukemias: Competition With Fluorescein Labeled MLL-derived Peptide; Fluorescence polarization, fluorescein-MLL peptide displacement from menin; FP activity change, % at 61.4 µM; 290,000 tested, under 10 active; AID 1766, 2009; active means well fitted curve in the direction sought with a large enough effect in the polarisation, not every such curve was filed as active; inconclusive means small, poorly fitted or top-dose-only effect, or effect the other way, or a change in a side signal; inactive means no such curve, though single readings can be large or run the other way; the % refers to the polarisation; further: % of control where 0% means no effect
KCNH2 3.1 inh – qHTS for Inhibitors of KCHN2 3.1: Mutant qHTS | Potassium voltage-gated channel subfamily H member 2, brain isoform KCNH2 3.1 (human) | activity change, % (tested at about 1.8 µM) | U2OS KCNH2 3.1, thallium flux FluxOr; hits give low values | AID 720553, 2013 | 340,000 compounds, 0.95% hits;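 active means maximum activity change below -70%; inconclusive means maximum activity change from -70% to -50%; inactive means maximum activity change above -50%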;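 further: thallium influx rate constant from kinetic fluorescence after stimulation buffer; on the % scale 0 is the no-effect control and ±100 the full control effect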
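Thallium flux read-out: FluxOr dye with Red40 quencher in HBSS/HEPES, 45 min at RT. Rate constants from kinetic reads were normalized to positive and negative DMSO controls. Cells: U2OS virally expressing the 3.1 isoform.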
MLL CXXC-DNA inh – qHTS Fluorescence Polarization Assay for Inhibitors of MLL CXXC domain - DNA interaction; Potency, µM (series often up to 115 µM), for inactives: at the highest dose activity change, negative = inhibition, hits mostly inhibitors; MLL-CXXC / FITC-HOXA9 DNA fluorescence polarization; Histone-lysine N-methyltransferase 2A (Homo sapiens), Q03164; 290,000 compounds, 0.037% hits; active means well fitted inhibition curve with a large enough effect in the polarisation, with a control signal flat, not every such curve was filed as active; inconclusive means small, poorly fitted or top-dose-only effect, or effect the other way, or a change in a side signal; inactive means no such curve, though single readings can be large or run the other way; the % refers to the polarisation; further: potency means the concentration at half of the fitted maximal effect
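Purified MLL-CXXC (added from a 7 uM solution) was preincubated 5 min at ambient with pinned compounds in 50 mM Tris-HCl pH 7.5, 50 mM NaCl, 1 mM DTT, 0.05% BSA. Fluorescein-labeled HOX-A9 DNA (50 nM solution) followed, 30 min, then polarization read.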
KCNH2 WT inh – qHTS for Inhibitors of KCHN2 3.1: Wildtype qHTS. Voltage-gated inwardly rectifying potassium channel KCNH2 (Homo sapiens), Q12809. U2OS, BacMam KCNH2, thallium flux FluxOr; hits give low values. activity change, % at 1.84 µM. 340,000 compounds, 0.37% hits. AID 720551, 2013;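 active means maximum activity change below -70%; inconclusive means maximum activity change between -70% and -50%; inactive means maximum activity change above -50%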; further: on the % scale 0 is the no-effect control and ±100 the full control effect
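U2OS cells transduced with wild-type KCNH2 virus are loaded with FluxOr dye for 45 min, and thallium flux is measured in kinetic reads before and after stimulation buffer. Rate constants are normalized to DMSO controls.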
* marks the source's active call; other numbers are inactive results. Compounds with a hit are over-represented: about 1.1% of the library has one in this group of screens.

What do the screens show for `O=C(COC(=O)c1cnc(Cl)c(Cl)c1)Nc1ccc(S(=O)(=O)N2CCCC2)cc1`?
Menin MLL FP TR: 6%; Menin-MLL FL inh: 3; KCNH2 3.1 inh: -97*; MLL CXXC-DNA inh: -12%; KCNH2 WT inh: 18

What do the screens show for `CCCCCCCCCCCCCCCCCCOC[C@H](COP(=O)([O-])OCC[N+](C)(C)C)OC(C)=O`?
Menin MLL FP TR: -15%; Menin-MLL FL inh: 5

What do the screens show for `CS(=O)(=O)N1CCCC(C(=O)Nc2ccc(Br)cc2F)C1` (stereo not drawn)?
Menin MLL FP TR: -4%; Menin-MLL FL inh: 6; KCNH2 3.1 inh: -7; MLL CXXC-DNA inh: -1%; KCNH2 WT inh: -12

Results for CCOC(=O)C1(CCc2ccccc2)CCN(Cc2c(O)cccc2OC)CC1 ?
Menin MLL FP TR: inconclusive; Menin-MLL FL inh: 3; KCNH2 3.1 inh: 6; MLL CXXC-DNA inh: -6%; KCNH2 WT inh: -4

Results for Cc1c(Cl)cccc1-c1ccc(C(=O)N2CCN(c3ccc([N+](=O)[O-])cc3)CC2)o1 ?
Menin MLL FP TR: 5%; Menin-MLL FL inh: 6; KCNH2 3.1 inh: -80*; MLL CXXC-DNA inh: -3%; KCNH2 WT inh: -48

How did Cc1cc(NC(=O)c2ccc(-c3ccccc3F)o2)no1 do in these assays?
Menin MLL FP TR: 11%; Menin-MLL FL inh: -3; KCNH2 3.1 inh: -198*; MLL CXXC-DNA inh: 5%; KCNH2 WT inh: -15

How did CN(C)CCC(=O)N1C/C(=C/c2ccccc2)C(=O)/C(=C\c2ccccc2)C1 do in these assays?
KCNH2 3.1 inh: -72*; KCNH2 WT inh: 47

How did COc1ccc(-c2[nH]ncc2CNCCn2cccn2)c(F)c1 do in these assays?
Menin MLL FP TR: 2%; Menin-MLL FL inh: 4; KCNH2 3.1 inh: -138*; MLL CXXC-DNA inh: -9%; KCNH2 WT inh: 1

How did CCOc1ccc(CN2CCN(Cc3cccn3-c3ncccn3)CC2CCO)cc1 (stereo not drawn) do in these assays?
Menin MLL FP TR: -11%; Menin-MLL FL inh: 3; KCNH2 3.1 inh: -111*; MLL CXXC-DNA inh: -6%; KCNH2 WT inh: inconclusive

How did CCn1cc(S(=O)(=O)CC(=O)Nc2ccc3c(c2)OCO3)c2ccccc21 do in these assays?
Menin-MLL FL inh: 2; KCNH2 3.1 inh: -2; MLL CXXC-DNA inh: 20%; KCNH2 WT inh: -7

Results for COc1ccc(-c2cc(C(F)(F)F)nc(SCC(=O)NCc3cnn(C)c3C)n2)cc1OC ?
Menin MLL FP TR: -11%; Menin-MLL FL inh: -1; KCNH2 3.1 inh: 2; MLL CXXC-DNA inh: 8%; KCNH2 WT inh: -174*

Results for CN(C)c1ccc(NC(=O)C2C3C=CC(C3)C2C(=O)O)cc1 (stereo not drawn) ?
Menin MLL FP TR: 20µM*; Menin-MLL FL inh: -10; KCNH2 3.1 inh: -9; MLL CXXC-DNA inh: inconclusive; KCNH2 WT inh: 4

How did Cc1cc(=O)[nH]c(SCC(=O)NCC2CCCO2)n1 (stereo not drawn) do in these assays?
Menin-MLL FL inh: 1; KCNH2 3.1 inh: -20; MLL CXXC-DNA inh: 9%; KCNH2 WT inh: -235*

How did Cn1c(N)c(C(=O)COC(=O)c2ccccc2C(=O)c2ccccc2)c(=O)n(C)c1=O do in these assays?
KCNH2 3.1 inh: -26; KCNH2 WT inh: -4

How did Cc1ccc2sc(N3CCN(CCNC(=O)c4ccco4)CC3)nc2c1C do in these assays?
KCNH2 3.1 inh: 7; KCNH2 WT inh: 12

Results for CCCCCC(C)NC(=O)c1cc(S(=O)(=O)N2CCCCC2)ccc1N1CCOCC1 (stereo not drawn) ?
KCNH2 3.1 inh: -4; KCNH2 WT inh: -8

How did COc1ccc(CCNC(=O)C2CC(=O)N(C3CCCCCCC3)C2)cc1OC (stereo not drawn) do in these assays?
Menin MLL FP TR: -14%; Menin-MLL FL inh: 2; KCNH2 3.1 inh: -201*; MLL CXXC-DNA inh: -11%; KCNH2 WT inh: -20
